# Source: PubChem BioAssay (The Scripps Research Institute Molecular Screening Center)
# Sampled rows, rich in hits. Any-hit rate of the full collection: about 2.8%.
# PAFAH1B2 FP inh: PAFAH1B2 enzyme inhibitors, primary screen, biochemical, fluorescence polarization, human | Platelet-activating factor acetylhydrolase IB subunit alpha2 (Homo sapiens), P68402 | 340,000 tested, 1.2% active | AID 492953, 2010 | recombinant PAFAH1B2, FP-rhodamine activity probe | inhibition, % at 3.39 µM;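 active = inhibition above the mean of all tested compounds plus 3 SD, cut at about 24% in these data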;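 note: 0% = enzyme with DMSO and 100% = wells lacking PAFAH1B2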
# PME-1 primary: PME-1 inhibitors via competitive probe labeling, primary screen, biochemical, fluorescence polarization, FP-Rh probe, HTS; Protein phosphatase methylesterase 1 (Homo sapiens), Q9Y570; recombinant PME-1; inhibition, % at 5.9 µM; 320,000 tested, 0.53% active; AID 2130, 2009;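 active = inhibition above the campaign mean of all compounds plus 3 SD, cut at about 26% in these data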;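 note: competitive labeling of PME-1 active site by serine hydrolase directed probe; 0% = PME-1 with DMSO and 100% = wells lacking PME-1 enzyme; inhibitors block probe labeling so polarization falls and inhibition rises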
# Target sequence (Q9Y570 whole entry, looked up): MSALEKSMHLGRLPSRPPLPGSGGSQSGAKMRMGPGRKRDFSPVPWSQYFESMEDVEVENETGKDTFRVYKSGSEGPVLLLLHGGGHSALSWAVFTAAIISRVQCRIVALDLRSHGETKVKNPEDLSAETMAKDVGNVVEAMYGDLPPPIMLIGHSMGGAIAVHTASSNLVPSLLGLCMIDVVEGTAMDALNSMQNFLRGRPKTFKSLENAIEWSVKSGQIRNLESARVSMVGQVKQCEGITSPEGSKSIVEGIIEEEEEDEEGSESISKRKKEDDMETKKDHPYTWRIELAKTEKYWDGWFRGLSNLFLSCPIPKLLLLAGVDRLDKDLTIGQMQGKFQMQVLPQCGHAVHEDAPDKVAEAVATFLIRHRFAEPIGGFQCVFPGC
# Fam108B inh: mouse Fam108B serine hydrolase inhibitors, primary screen, counter-screen for RBBP9 inhibitor project, biochemical, fluorescence polarization; 300,000 tested, 0.33% active; inhibition, % at 9.51 µM; AID 1947, 2009; recombinant Fam108B, FP-Rh probe fluorescence polarization;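 active = inhibition above the screen mean inhibition plus 3 SD, computed separately per campaign, cut at about 18% in these data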;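 note: inhibitors lower polarization as less probe binds the enzyme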
# PAFAH1B3 inh: PAFAH1B3 enzyme inhibitors, primary screen, biochemical, fluorescence polarization, human; Platelet-activating factor acetylhydrolase IB subunit alpha1 (Homo sapiens), Q15102; recombinant PAFAH1B3, FP-rhodamine probe; inhibition, % at 3.39 µM; 340,000 tested, 0.28% active; AID 492972, 2010;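 active = inhibition above the screen-wide average of all tested compounds plus 3 SD, cut at about 25% in these data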;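 note: 0% = enzyme with DMSO only and 100% = wells lacking PAFAH1B3 protein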
# PAFAH2 inh: PAFAH2 enzyme inhibitors, primary screen, biochemical, fluorescence polarization, human; recombinant PAFAH2, FP-rhodamine activity probe; 340,000 tested, 0.99% active; inhibition, % at 3.39 µM;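 active = inhibition above the mean over all tested compounds plus 3 SD, cut at about 30% in these data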;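 note: inhibitors block probe labeling of enzyme so polarization drops; 0% = enzyme with DMSO and 100% = wells lacking PAFAH2 protein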
# pPAFAH FP inh: pPAFAH enzyme inhibitors, primary screen, biochemical, fluorescence polarization, human; Platelet-activating factor acetylhydrolase (Homo sapiens), Q13093; recombinant pPAFAH, FP-rhodamine probe fluorescence polarization; inhibition, % at 3.39 µM; 330,000 tested, 1.5% active; AID 463082, 2010;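 active = inhibition above the mean inhibition across the screen plus 3 SD, cut at about 25% in these data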;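 note: inhibitors block binding of the rhodamine activity-based probe so polarization drops; 0% = enzyme with DMSO and 100% = wells lacking pPAFAH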
# * marks the source's active call; other numbers are inactive results; / = no result shown.
SMILES,PAFAH1B2 FP inh,PME-1 primary,Fam108B inh,PAFAH1B3 inh,PAFAH2 inh,pPAFAH FP inh
COc1ccc([C@H]2CC(=O)C=C(c3ccc(C)c(F)c3)C2)cc1,4.0,0.0,/,2.0,-1.1,3.7
CCC(C)SCC(=O)Nc1ccc(S(=O)(=O)N2CCOCC2)cc1OC (centres undefined),7.1,1.9,-2.5,6.7,3.5,4.2
CCOC(=O)c1c(NC(=O)CSc2nnc(C)s2)sc2c1CCC(CC)C2 (centres undefined),-1.3,-6.1,-0.4,-17.5,-10.6,26.1*
O=C(O)c1ccc(N/N=C/c2cn(Cc3ccc(F)cc3)c3ccccc23)cc1,6.0,12.9,15.5,5.3,15.4,28.9*
CCN(CC)c1ccc(/C=C2/C(=O)c3ccc(C(=O)O)cc3C2=O)cc1,-8.2,-26.2,-4.4,-7.4,17.9,28.3*
N#CC(C(=O)CCN1C(=O)C2CC=CCC2C1=O)c1nc2ccccc2[nH]1 (centres undefined),0.8,4.2,0.6,11.4,3.7,4.9
C/C(=N\Nc1ccccc1C(=O)O)c1ccncc1,-1.7,73.2*,-1.1,4.6,4.5,4.0
COc1ccc(NC(=O)CSc2nnc(Cc3cccn3C)n2-c2ccc(C)cc2)cc1OC,3.1,0.9,-1.4,3.6,2.7,32.3*
CC(C)(C)OC(=O)N1CC=C2C(C#N)=C(N)C(C#N)(C#N)C(c3cccs3)C2C1 (centres undefined),5.5,8.5,-4.7,6.4,13.6,3.7
O=C(CSc1ccc(Cl)cc1)OCc1nnc(-c2ccccc2)o1,96.3*,-1.6,-2.3,8.5,10.6,25.6*
Clc1ccccc1CSc1cnnc2ccccc12,3.7,/,/,2.7,3.2,/
CC(=O)Nc1ccc(NC(=O)c2cc(=O)c3ccccc3o2)cc1,3.5,-6.1,-2.4,5.4,0.6,27.7*
O=C(O)c1ccc(N/N=C/c2cc3cc4c(cc3nc2Cl)OCCO4)cc1,8.2,-11.5,2.3,3.8,1.8,30.1*
CC(C)(C)c1ccc(S(=O)(=O)/N=C2\C=C(NS(=O)(=O)c3ccccc3)C(=O)c3ccccc32)cc1,41.5*,15.5,5.2,-9.1,19.8,23.9
O=C(O)CCCC(=O)Nc1ccc(Br)cc1C(=O)O,27.2*,-3.3,-4.1,8.4,-5.1,-3.1
CC(C)(C)c1[nH]nc2c1C(C1C=CCCC1)C(C#N)=C(N)O2 (centres undefined),26.9*,-4.3,2.5,-2.6,6.9,-3.0
COc1cc(C2Nc3cccc4cccc(c34)N2)ccc1OC(C)=O,10.4,15.8,22.1*,38.0*,5.2,11.0
Cc1ccc(COc2ccc(CNCCCN3CCCCCC3=O)cc2)cc1,9.2,-0.6,0.8,5.2,-15.3,3.9
Cc1ccc(-n2c(CCC(=O)O)ccc2-c2cccs2)cc1C,6.3,-4.0,9.1,7.6,10.0,29.4*
COc1ccc(NC(=O)C2CC2)cc1S(=O)(=O)N1CCOCC1,1.4,3.4,/,3.2,1.3,1.0
CC(NC(=O)COC(=O)c1ccccc1O)C1CC2CCC1C2 (centres undefined),13.3,/,/,5.8,23.5,8.0
Cc1cc(SCC(=O)c2ccc3c(c2)OCO3)nc2ccccc12,2.2,-2.8,-9.7,-8.1,-12.9,2.5
CC(=O)c1ccc(S(=O)(=O)Nc2c(C)nn(C)c2C)cc1,-0.5,/,/,-1.5,-3.2,/
C=CCSc1cc(C)nc2c(-c3ccccc3)c(C)nn12,1.9,2.1,2.9,2.3,4.3,2.3
CC(C)(C)c1ccc(C(=O)CC(Sc2ccc(Cl)cc2)C(=O)O)cc1 (centres undefined),83.4*,-0.8,-0.9,1.2,39.5*,3.0
COc1ccccc1OCC(=O)N(Cc1nnc(-c2ccccc2Cl)o1)C1CC1,-3.7,-1.5,-0.7,6.2,5.2,3.8
Cc1nc(Nc2ccc(C(=O)O)cc2)sc1-c1ccccc1,20.0,4.2,7.0,6.1,7.1,2.5
CCCCn1c(N)c(N(CCOC)C(=O)C2CCN(S(=O)(=O)c3ccccc3)CC2)c(=O)[nH]c1=O,0.7,-0.1,-0.3,-1.1,4.4,5.3
Cc1ccc([N+](=O)[O-])cc1NC(=O)Cc1cccs1,-1.9,-0.3,1.1,2.0,0.5,26.6*
